D2 ag-1 – activates the human D2 dopamine receptor; HEK293 T-REx D2 cells, calcium flux agonist mode; activation, % at 2 µM; hit rate 0.53% among 340,000;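 active = activation over 3 SD above normal in the single-dose calcium agonist read, cut at about 30% in these data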; note: 0% is about no effect
Target sequence (P14416 whole entry, looked up): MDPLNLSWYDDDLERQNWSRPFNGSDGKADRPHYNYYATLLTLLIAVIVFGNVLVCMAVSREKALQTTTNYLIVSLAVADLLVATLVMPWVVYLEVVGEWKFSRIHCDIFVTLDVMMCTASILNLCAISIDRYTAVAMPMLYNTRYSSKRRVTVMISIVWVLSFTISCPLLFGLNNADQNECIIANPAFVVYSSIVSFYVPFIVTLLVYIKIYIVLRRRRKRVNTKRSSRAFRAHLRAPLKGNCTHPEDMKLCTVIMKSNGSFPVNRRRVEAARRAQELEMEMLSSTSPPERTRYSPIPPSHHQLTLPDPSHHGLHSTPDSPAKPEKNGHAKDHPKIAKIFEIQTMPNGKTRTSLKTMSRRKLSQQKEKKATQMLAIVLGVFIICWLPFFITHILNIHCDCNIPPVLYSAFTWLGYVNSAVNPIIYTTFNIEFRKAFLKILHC
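Agonism scored from kinetic calcium signal (1 read/sec, 180 s) following compound pin transfer, after a 10 s baseline. Cells: HEK293 Trex line expressing inducible D2 receptor coupled to calcium, dye-loaded after overnight culture at 30 C.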
D2 PAM-1 – positively modulates the human D2 dopamine receptor allosterically; potentiation, % at 10 µM; hit rate 0.34% among 340,000; HEK293 T-REx D2, calcium flux, EC20 dopamine potentiation; P14416;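 active = potentiation over 3 SD above the plate norm, cut at about 30% in these data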; note: 0% is about no effect
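Potentiation of an EC20 dopamine calcium response is measured in a force-coupled, tetracycline-inducible Hek293 Trex D2 line. Compound-only kinetic reads over 180 s flag agonists before dopamine addition.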
D2 ag-2 – human D2 receptor agonism in beta-arrestin assay; P14416; DiscoveRx PathHunter D2 beta-arrestin, luminescence, 90 min; 100% = 57 uM dopamine signal; activation, % (no concentration beside the values); hit rate 0.084% among 360,000; AID 624465; in the data active = activation above about 40%
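Agonist mode: compounds alone added to overnight-plated D2 PathHunter cells for 90 min at 37 C, with 57 uM final dopamine (EC100) defining full response. Beta-arrestin recruitment detected by chemiluminescent reagent, read after 1 h at ambient temperature.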
D2 antagonist – D2 dopamine receptor (human) antagonism. P14416. HEK293 TREx D2 cells, calcium flux, dopamine EC80. inhibition, % at 10 µM. hit rate 2% among 340,000; in the data active = inhibition above about 30%; inactive = below that, where a call was filed; note: 0% is about no effect
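Overnight-induced (tetracycline, 30 C) HEK293 T-REx cells carrying force-coupled D2 receive a no-wash calcium dye, then compound, then EC80 dopamine at 180 s; signals are read kinetically throughout.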
D2 PAM-2 – human D2 receptor positive allosteric modulation; DiscoveRx D2 beta-arrestin cells, luminescence, 90 min; 100% = 57 uM dopamine signal; potentiation, % (concentration not given with the values); hit rate 0.23% among 360,000; AID 624464; in the data active = potentiation above about 50%
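PathHunter D2 cells, attached overnight at 37 deg C, received compound in DMSO plus dopamine at EC20 (50 nM final) for 90 min at 37 deg C. Beta-arrestin recruitment was read as luminescence after 1 h with detection reagent at ambient temperature.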
* hit, by the source's call; / = not tested or not shown. This is a sample that favours compounds with a hit; in the whole collection about 2.4% have one here.

SMILES	D2 ag-1	D2 PAM-1	D2 ag-2	D2 antagonist	D2 PAM-2
Cc1cc(C(=O)OCC(=O)Nc2cc(S(=O)(=O)N(C)C)ccc2C)c2ccccc2n1	2	-24	-2	37*	-15
Cc1cccc(C)c1C(OCCN(C)C)C1CCCCC1 (stereo unspecified)	1	-20	-2	89*	-35
Cc1csc(=O)n1CC(=O)OC(C)C(=O)Nc1ccc(N(C)C)cc1 (stereo unspecified)	/	/	-3	/	0
Cc1nc(CN2C(=O)C3(CCC3)ON=C2c2cccc(Cl)c2)cs1	/	/	8	/	-2
Cc1cc(NC(=O)CSc2nc(-c3cccc(F)c3)nc3c2c(=O)n(C)c(=O)n3C)no1	/	-3	/	/	/
CC(=O)NC(c1cccc(F)c1)c1nc(-c2csc3ccccc23)cs1 (stereo unspecified)	/	/	-3	/	-4
Cc1ccc(NC(=O)C2OCCc3ccccc32)cc1C (stereo unspecified)	-2	12	-4	42*	-7
CCC1(C)NC(=O)N(CC(=O)c2cc(C)n(C3CC3)c2C)C1=O (stereo unspecified)	0	1	0	-4	-69
O=C(CC1COc2ccccc2O1)NCc1ccccc1 (stereo unspecified)	-1	-6	-2	3	-2
CCCCNC(=O)C1CCN(S(=O)(=O)c2c(C)noc2/C=C\c2ccc(OC)cc2)CC1	-1	-18	-4	40*	-5
Cc1cc(-n2ccnc(NCCc3ccc(S(N)(=O)=O)cc3)c2=O)ccc1Br	0	9	/	/	/
O=S(=O)(CCn1cccc1)CCn1cccc1	0	30*	-3	-14	-21
CCCn1c(O)c(CN2CCCCC2)c(C)c(C#N)c1=O	14	-15	8	13	64*
Cc1cc(NC(=O)CCN2CCC(C)CC2)ccc1Br	1	-11	-3	39*	-66
O=C(O)c1csc(-n2nc(-c3ccccc3)cc2C(F)(F)F)n1	0	15	4	48*	-10
CCOC(=O)N1CCN(C(=O)c2ccc3ccccc3c2)CC1	0	-4	-4	-1	3
CCOC(=O)N1CCN(CC(O)COCc2ccc(Cl)cc2)CC1 (stereo unspecified)	1	15	-1	-8	-11
COc1ccc(N2Cc3cccc(C(=O)Nc4ccc(Cl)cc4)c3C2=O)cc1	2	1	/	/	/
Cc1ccc(NC(=O)CC2Sc3ccccc3NC2=O)c(Br)c1 (stereo unspecified)	-2	17	/	/	/
Cc1ccc(S(=O)(=O)N2CCN(C(=O)COC(=O)c3cc([N+](=O)[O-])ccc3NCCO)CC2)c(C)c1	/	/	-1	/	-9
O=C1COc2cc(S(=O)(=O)NCc3ccco3)c(Cl)cc2N1	0	-7	/	/	/
Cc1cc(CN2CCCC(C(=O)Nc3cccc(-n4cccn4)c3)C2)cc(C)c1O (stereo unspecified)	1	-22	-4	38*	-34
CC(C)N1CCN(S(=O)(=O)c2ccccc2)CC1	2	1	-1	1	2
COc1ccc(-n2nnnc2SCC(=O)c2ccc3c(c2)OCCO3)cc1	0	34*	-4	-4	-4
c1cncc(C2SCCCS2)c1	/	/	-5	/	-7
SMILES	D2 ag-1	D2 PAM-1	D2 ag-2	D2 antagonist	D2 PAM-2
CN1/C(=C\C=C2/C(=O)Oc3ccccc3C2=O)C(C)(C)c2ccccc21	125*	-12	-2	68*	3
CCOc1ccccc1N1CCN(CC(O)COC2CCCc3ccccc32)CC1 (stereo unspecified)	6	-34	-1	78*	-7
Cc1cc(=O)c2ccccc2n1Cc1ccccc1	-1	-3	-4	-2	-12
CC(=O)Nc1ccc(S(=O)(=O)N(C2=NCC(C)S2)c2ccccc2)cc1 (stereo unspecified)	0	-6	1	51*	-43
CCOc1ccccc1N1CCN(Cc2cnc(-c3ccccc3)[nH]2)CC1	0	-24	2	78*	-6
O=C(c1ccc(Oc2ccccc2)cc1)c1nc2c(n1O)CCCC2	0	4	5	31*	1
Cc1ccccc1OCCN1CCCC1	3	-21	-5	-16	-4
COc1ccc2[nH]c3c(c2c1)CCN1C(=O)N([C@@H](C)C(=O)NC2CC2)C(=O)[C@]31C	30*	-1	8	3	0

Bioassay records as filed in PubChem BioAssay.
